# Sampled rows, rich in hits. Any-hit rate of the full collection: about 3.2%.
# Nrf2 ARE act = Nrf2 pathway activation; AREc32 ARE-luciferase reporter (MCF7-derived line), luminescence, 24 h; Potency, µM (highest dose often 46.1 µM), for the others: at the highest dose activation, usual class: activators; 410,000 compounds, 0.31% hits; AID 624171; also: potency is read from the fitted curve at half-maximal effect; % of control where 0% means no effect; nearly all actives have a fitted effect of over 65% in size
#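 Steps: seed AREc32_Fluc cells (1000/well, 5% FBS OPTI-MEM); incubate overnight at 37 deg C; add 23 nL compound; incubate 24 hr; add Steady-Glo; hold 30 min RT; read luminescence.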
# BRCA1 expr act = activators of BRCA1 expression. MCF7-BRCA1-FFLuc reporter, luminescence, 48 h; response scale: scaled: vehicle 0%, 10 µM genistein 100%. Potency, µM (top dose mostly 46.1 µM), without a hit: at the highest dose activation, hits mostly activators. 380,000 compounds, 1.1% hits; also: potency is read from the fitted curve at half-maximal effect; nearly all actives have a fitted effect of over 80% in size
#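 Quantitative HTS in MCF7 cells stably reporting BRCA1 expression via firefly luciferase. Compound treatment lasts 48 h at 37 °C in phenol-red free MEM. Activation is expressed relative to genistein at 10 microM and DMSO.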
# A549 viability = counter-screen for Nrf2 inhibitors: cytotoxicity in A549 cells. A549 ARE-Fluc cells, CellTiter-Fluor viability, 18-24 h. Potency, µM (highest dose often 46 µM), inactives show at the highest dose activity change, negative = cytotoxicity, hits mostly inhibitors. 390,000 compounds, 0.16% hits; also: potency is read from the fitted curve at half-maximal effect; % is scaled to controls: 0 for no effect and ±100 for the full control effect
#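 Cytotoxicity counterscreen: CellTiter-Fluor fluorescence was measured in A549 ARE_Fluc cells after 18-24 h of compound exposure in a concentration series. The subsequent BugLite luminescent read reports ARE-luciferase activity.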
# p53 reactivation = mutant p53 re-activation in reporter cells; H1299 p53-A138V BP100-luciferase reporter, luminescence, 24 h; 320,000 compounds, 0.063% hits; AID 504706; Potency, µM (doses to about 92.2 µM), inactives show at the highest dose activity change, positive = activation, actives largely listed as activators; also: potency is read from the fitted curve at half-maximal effect; % of control where 0% means no effect; nearly all actives have a fitted effect of over 45% in size
#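 H1299 (p53-null), stable ts p53-A138V + BP100-Luc; 1000 cells/well, Opti-MEM/10% FBS; cpd 4 pt, 1:5; 24 h, 37 deg C, 5% CO2; detection reagent 10 min RT; luminescence.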
# IL2 activator = activators of IL-2. AID 652025. IL-2 activation reporter assay, cell-based qHTS; stimulated with anti-CD3/CD4/CD28 beads; in transgenic mouse T cells. 360,000 compounds, 0.065% hits. activation, % (series mostly up to about 46 µM); in the data active = activation above about 50%; inconclusive = mostly about 30% to 49%; also: 0% is about no effect
#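 Readout: EGFP and DsRed signals by fluorescent plate cytometry. Unstimulated transgenic mouse T cells received compound 60 min before antibody-bead stimulation, then incubated 18 h at 37 degrees C.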
# Nrf2 block = blocks Nrf2 signaling; Potency, µM (highest dose often 46 µM), for the others: at the top dose activity change, negative = inhibition, actives largely listed as inhibitors; AID 504444; A549 ARE-Fluc reporter, luciferase luminescence, 18-24 h; 360,000 compounds, 2.1% hits; also: potency is read from the fitted curve at half-maximal effect; % is scaled to controls: 0 for no effect and ±100 for the full control effect; nearly all actives have a fitted effect of over 60% in size
#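 Reporter: ARE-Fluc in A549. Exposure: 18-24 h, 37 °C, 5% CO2, 5% FBS OPTI-MEM. Readouts: fluorescent cytotoxicity (CellTiter-Fluor), then luminescent Nrf2 signal after BugLite.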
# Starred values were filed as active, the others as inactive; ? = inconclusive; · = not tested or not shown. Unless noted, calls follow the shape of the dose curve; as a rule, active = well fitted curve in the direction sought with a large enough effect; inconclusive = small, poorly fitted or top-dose-only effect, or another doubt; inactive = no such curve, though single readings can be large; an effect the other way counts as inactive or inconclusive.
SMILES,Nrf2 ARE act,BRCA1 expr act,A549 viability,p53 reactivation,IL2 activator,Nrf2 block
O=C(Nc1ccc2nc(SCC(=O)N3CCCc4ccccc43)sc2c1)c1ccccc1F,0%,·,-16%,·,·,?
C/C=C1/C[C@@H](C)[C@@](C)(O)C(=O)OCC2=CCN3CC[C@@H](OC1=O)[C@@H]23,·,·,0%,·,·,-16%
C1=C(c2c[nH]c3ccccc23)CCN(Cc2ccccc2)C1,7%,-51%,-6%,0%,0,6.5µM*
CCCCn1c(=O)c(C(=O)Nc2nc3ccccc3[nH]2)c(O)c2ccccc21,·,·,·,18%,·,·
O=C1NC(=O)N(c2ccccc2)C(=O)/C1=C/c1ccc(Sc2ccccc2)o1,-1%,-35%,-6%,2%,96*,·
CCN1/C(=C\C=C\C2=[N+](CC)c3ccccc3C2(C)C)C(C)(C)c2ccccc21,-4%,-94%,5.2µM*,-11%,-1,0.65µM*
Cc1ccnc(SCc2nc3ccccc3s2)n1,13µM*,65%,0%,?,-3,·
C[C@@H]1O[C@@H](O[C@@H]2C=C3CC[C@@H]4C(CC[C@]5(C)[C@@H](c6ccc(=O)oc6)CC[C@]45O)[C@@]3(C)CC2)[C@H](O)[C@H](O)[C@H]1O (stereo partly specified),-3%,?,?,-11%,1,0.023µM*
c1ccc(C[n+]2ccccc2)cc1,3%,8%,1%,-1%,0,?
O=C(O)[C@@H]1C[C@H]2C[C@@H](CP(=O)(O)O)CC[C@H]2CN1,·,·,7%,·,·,15%
Nc1c(C(=O)NCc2ccco2)c2nc3ccccc3nc2n1Cc1ccc(F)cc1,18µM*,-58%,-21%,44%,-3,-16%
O=c1[nH]c(O)c(/C=C2\C=Nc3ccc(OCc4ccccc4)cc32)c(=O)[nH]1,0%,-18%,8%,·,193*,18%
Oc1c(Cl)c(Cl)c(Cl)c(Cl)c1Cl,1%,-22%,-1%,·,0,23µM*
COc1c(C)cc(Br)cc1C(=O)Nc1ccc(-c2nc3ncccc3o2)cc1,0%,·,-11%,·,·,?
CCN(CC)C(=O)c1ccc(NC(=O)CCn2nc(-c3ccc(C)cc3)c3ccccc3c2=O)cc1,1%,·,-22%,·,·,18µM*
O=C(NCc1ccc(Cl)cc1)C1CCN(C(=O)c2cnn(-c3ccccc3)c2-n2cccc2)CC1,7%,-38%,-20%,·,·,?
COc1ccc(NC(=O)CCn2cnc3onc(-c4ccc(F)cc4)c3c2=O)cc1OC,3%,·,-14%,·,·,23µM*
CCn1nc(-c2cccs2)nc2c(=O)n(C)c(=O)nc1-2,-4%,-105%,1.5µM*,-64%,1,5.2µM*
O=S(=O)(c1ccc(F)c(F)c1F)N1CCN(c2ncnc3sccc23)CC1,5%,-67%,0%,-1%,-6,13µM*
COc1ccc([N+](=O)[O-])cc1CSc1ccccn1,11µM*,-10%,8%,-2%,-3,26%
Cc1c(C(=O)NCCC2=CCCCC2)oc2ccc(S(=O)(=O)N3CCC4(CC3)OCCO4)cc12,2%,-64%,-16%,-10%,-1,7.3µM*
C[C@H]1CCCC(=O)CCC/C=C/c2cc(O)cc(O)c2C(=O)O1,0%,-31%,-5%,-12%,0,3%
CC1(C)Cc2c(c(N3CCOCC3)nc3sc4c(NCc5ccccc5)nnnc4c23)CS1,-1%,-43%,-2%,-5%,-2,2.6µM*
O=C(Nc1ccc(Br)cc1)c1cccc(S(=O)(=O)N2CCc3ccccc32)c1,-1%,·,-22%,·,·,16µM*
CC1=CC2/C=C(\C)CCC(O)C(O)/C=C/C(=O)C23C(=O)NC(CC(C)C)C3C1C (stereo unspecified),?,-89%,16µM*,-12%,-4,15µM*
O=C(CC1CCCCC1)c1c(O)c2ccccc2oc1=O,3%,-40%,-29%,10%,-3,?

# Screening results (PubChem)
